# Results taken from PubChem BioAssay (EPA / NIEHS).
# Inconclusive results are not listed. Calls of active or inactive are those of the source. How the source made its calls: active means hit-call score of the fitted dose curve at least 0.9, where 1 is the maximum; inconclusive means response in the unintended direction; inactive means score below 0.9.
# Experiment: Tanguay_ZF_120hpf_BRAI_legacy: (Legacy) Oregon State University Tanguay Lab 120 Hour Post-fertilization zebrafish Assay for Brain Malformation (AID 2283641)
# Protocol: Tanguay_ZF_120hpf_legacy is a whole embryo, multiplexed endpoint assay using zebrafish larvae exposed for 120 hours post fertilization on a 96-well plate.Tanguay_ZF_120hpf_BRAI_legacy is one of one assay component(s) measured or calculated from the Tanguay_ZF_120hpf_legacy assay. It is designed to make measurements of zebrafish development as detected with brightfield microscopy of developing zebrafish embryos.Data from the assay component Tanguay_ZF_120hpf_BRAI_legacy was analyzed into 1 assay endpoints. This assay endpoint, Tanguay_ZF_120hpf_BRAI_legacy, was analyzed in the positive analysis fitting direction relative to DMSO as the negative control and baseline of activity. Using a type of morphology reporter, gain-of-signal activity can be used to understand changes in developmentals as they relate to the whole embryo. To generalize the intended target to other relatable targets, this assay endpoint is annotated to the zebrafish development intended target family, where the subfamily is brain morphogenesis.
# Zebrafish husbandry: Tropical 5D wild-type adult zebrafish were housed in at an approximate density of 1000 per 100 gallon tank at the Sinnhuber Aquatic Research Laboratory, Oregon State University, Corvallis, OR. Each tank was kept at standard laboratory conditions of 28C on a 14-h light/10-h dark photoperiod in fish water consisting of reverse osmosis water supplemented with a commercially available salt (Instant Ocean). Spawning funnels were placed into the tanks the night prior, and embryos were collected and staged. […] Ten microliters of each row of dilution plate 2 was added to 2 exposure plates. The final DMSO concentration used was 0.64% (vol/vol). Thirty-two embryos were also exposed to 5uM trimethyltin chloride (positive control). Plates were sealed to prevent evaporation and foil covered to reduce light exposure and kept in a 28C incubator. Embryos were statically exposed until 120 hpf. At 24 hpf, embryos were assessed for photomotor response using a custom photomotor response analysis tool (PRAT) and for developmental toxicity endpoints (MO24: mortality at 24 hpf, DP: developmental progression, SM: spontaneous movement, and NC: notochord distortion). At 120 hpf, locomotor activity was measured using Viewpoint Zebralab and assessed for 18 endpoints. Zebrafish acquisition and analysis program (ZAAP), a custom program designed to inventory, acquire, and manage zebrafish data, was used to collect developmental endpoints as either present or absent (i.e., binary responses were recorded). If mortality occurred for an embryo (at either 24 or 120 hpf), the non-mortality endpoints were not measured.
Compound,outcome,AC50
COS(C)(=O)=O,inactive,–
NNC(=O)c1ccncc1,inactive,–
C[C@]12C=CC(=O)C=C1CC[C@H]1[C@@H]3C[C@@H](O)[C@](O)(C(=O)CO)[C@@]3(C)C[C@H](O)[C@@]12F,inactive,–
CCCCCOC(C)=O,inactive,–
CCCCCCCCN(C)C,inactive,–
OCCOCCOCCO,inactive,–
C[C@@H](Oc1ccc(CNC(=O)c2cccnc2Oc2ccc3c(c2)OCO3)c(F)c1)C(=O)O,inactive,–
CCCC(CCC)C(=O)O,inactive,–
OCC(CO)(CO)CO,inactive,–
O=C(NO)C1(NS(=O)(=O)c2ccc(Oc3ccc(F)cc3)cc2)CCOCC1,inactive,–
CCOC(N)=O,inactive,–
Nc1ccn([C@@H]2O[C@H](CO)[C@@H](O)[C@@H]2O)c(=O)n1,inactive,–
CCn1nc(C)c2c1C(=O)NCC(c1ccc(O)cc1)=N2,inactive,–
NC(=O)N(O)[C@@H]1COc2cc(OCc3ccccc3)ccc21,inactive,–
CCc1cccc(CC)c1N,inactive,–
c1ccc2ncccc2c1,inactive,–
O=C1CN(N=Cc2ccc([N+](=O)[O-])o2)C(=O)N1,inactive,–
NC(=O)NN=Cc1ccc([N+](=O)[O-])o1,inactive,–
CCCCCCCCCC,inactive,–
CCCCCCOC(=O)CC(CC(=O)OCCCCCC)(OC(=O)CCC)C(=O)OCCCCCC,inactive,–

Compound,outcome,AC50
OCCNCCO,inactive,–
CCCCC(CC)C(=O)OCCOCCOCCOC(=O)C(CC)CCCC (stereo not given),inactive,–
O=S1(=O)CCCO1,inactive,–
Cn1cc[nH]c1=S,inactive,–
CC(C)CC(C)O (stereo not given),inactive,–
Cc1nccn1-c1ccc(Sc2cccc(C3(C(N)=O)CCOCC3)c2)cc1,inactive,–
CCCCCCCCCCCCCCO,inactive,–
Cc1ccc(S(=O)(=O)NC(=O)NN2CCCCCC2)cc1,inactive,–
CCc1ccc(O)c(C(C)(C)C)c1,inactive,–
Cc1nc(-c2ccccn2)ncc1C(=O)Nn1cc(C)c2cc(F)ccc21,inactive,–
O=C(O)[C@H](O)[C@@H](O)C(=O)O,inactive,–
CC(C)C(=O)Nc1ccc([N+](=O)[O-])c(C(F)(F)F)c1,inactive,–
c1ccc(C(O[C@@H]2CCCN(CCc3ccc4c(c3)OCO4)C2)c2ccccc2)cc1,–,42 µM (active)
CC1(C)C(=O)N(Cl)C(=O)N1Cl,inactive,–
OCc1ccccc1,inactive,–
CC[C@H](C)C(=O)O[C@H]1C[C@H](O)C=C2C=C[C@H](C)[C@H](CC[C@@H](O)C[C@@H](O)CC(=O)O)[C@H]21,inactive,–
OC(CCl)CCl,inactive,–
CCOc1ccc2[nH]cc(C(=O)NCc3ccccc3)c(=O)c2n1,inactive,–
c1ccc2c(c1)-c1cccc3c1c-2cc1ccccc13,inactive,–
CNC(C)=O,inactive,–
